PubChem BioAssay (NCATS)
Results filed as inconclusive are left out. Activity calls are given as the source filed them. Calls come from the whole dose curve; as a rule, active = well fitted inhibition curve with a large enough effect; inconclusive = small, poorly fitted or top-dose-only effect; inactive = flat fitted curve, though single readings scatter.

What was measured:
P94_40 = assay: qHTS profiling for inhibitors of Plasmodium falciparum proliferation (AID 504749); settings: P. falciparum in erythrocytes, SYBR Green DNA, 72 h; series mostly up to 28.7 µM
Summary of the method: (§1)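 P. falciparum-infected erythrocytes (0.3% parasitemia, 2.5% hematocrit final) were exposed to compounds for 72 h at 37 C in 5% CO2, then lysed with SYBR Green buffer overnight at room temperature; parasite DNA fluorescence was normalized to artemisinin and DMSO controls.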

PAD = assay: as above; settings: P. falciparum in erythrocytes, SYBR Green DNA, 72 h; series mostly up to 28.7 µM
Summary of the method: as §1

PC15 = assay: as above; settings: P. falciparum in erythrocytes, SYBR Green DNA, 72 h; series mostly up to 28.7 µM
Summary of the method: as §1

PC26 = assay: as above; settings: P. falciparum in erythrocytes, SYBR Green DNA, 72 h; series mostly up to 28.7 µM
Summary of the method: as §1

PC49 = assay: as above; settings: P. falciparum in erythrocytes, SYBR Green DNA, 72 h; series mostly up to 28.7 µM
Summary of the method: as §1

SC27B = assay: as above; settings: P. falciparum in erythrocytes, SYBR Green DNA, 72 h; series mostly up to 28.7 µM
Summary of the method: as §1

TAB109 = assay: as above; settings: P. falciparum in erythrocytes, SYBR Green DNA, 72 h; series mostly up to 28.7 µM
Summary of the method: as §1

TAB113 = assay: as above; settings: P. falciparum in erythrocytes, SYBR Green DNA, 72 h; series mostly up to 28.7 µM
Summary of the method: as §1

TAB165 = assay: as above; settings: P. falciparum in erythrocytes, SYBR Green DNA, 72 h; series mostly up to 28.7 µM
Summary of the method: as §1

W2 = assay: as above; settings: P. falciparum in erythrocytes, SYBR Green DNA, 72 h; series mostly up to 28.7 µM
Summary of the method: as §1

HaCat [1] = assay: Cytotoxic Profiling of Annotated Libraries Using Quantitative High-Throughput Screening (AID 1296008); settings: Five cell lines viability, CellTiter-Glo ATP luminescence, 48-72 h; max response: active compounds read low; for max response: % is set by controls: 0 for no effect and ±100 for the full control effect
Summary of the method: (§2)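 Compounds were pin-transferred onto cells and incubated 48 or 72 hr at 37 degree Celsius, 95% humidity. CellTiter-Glo was added, plates sat 10 min at room temperature, then ATP-coupled luminescence was imaged as the viability read-out.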

NIH3T3 = assay: as above; settings: Five cell lines viability, CellTiter-Glo ATP luminescence, 48-72 h; max response: active compounds read low
Summary of the method: as §2

KB-3-1 = assay: as above; settings: Five cell lines viability, CellTiter-Glo ATP luminescence, 48-72 h; max response: active compounds read low
Summary of the method: as §2

MCC-13 = assay: qHTS assay to identify novel small-molecules to repurpose for Merkel cell carcinoma treatment (AID 1296009); settings: MCC and control cell lines, CellTiter-Glo viability, 72 h; series mostly up to 46 µM
Summary of the method: (§3)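 Cells exposed to NPC (8-point) and MIPE (11-point) compound dilutions for 72 hr at 37 degree celsius; viability read by CellTiter-Glo luminescence, normalized to no-cell and DMSO in-plate controls.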

MCC-26 = assay: as above; settings: MCC and control cell lines, CellTiter-Glo viability, 72 h; series mostly up to 46 µM
Summary of the method: as §3

MKL-1 = assay: as above; settings: MCC and control cell lines, CellTiter-Glo viability, 72 h; series mostly up to 46 µM
Summary of the method: as §3

HACAT [2] = assay: as above; settings: MCC and control cell lines, CellTiter-Glo viability, 72 h; at 44.8 µM (top of the series) unless noted
Summary of the method: as §3
Note: nearly all actives have a fitted effect of over 60% in size.
Potency is the fitted concentration of half-maximal effect.

COc1ccc(/C=C/C(=O)c2ccc(OC)cc2OC)cc1
active: Potency (P94_40) 10 µM | Potency (PAD) 10 µM | Potency (PC15) 7.08 µM | Potency (PC26) 7.57 µM | Potency (PC49) 5.62 µM | Potency (SC27B) 10 µM | Potency (TAB109) 7.08 µM | Potency (TAB113) 8.91 µM | Potency (TAB165) 4.47 µM | Potency (W2) 4.26 µM
inactive: max response (HaCat [1]) -62.6% | max response (NIH3T3) -18.9%

CCCCN1CCCC1C(=O)Nc1c(C)cc(C)cc1C (stereo not given)
inactive: Potency (P94_40) | Potency (PAD) | Potency (PC15) | Potency (PC26) | Potency (PC49) | Potency (SC27B) | Potency (TAB109) | Potency (TAB113) | Potency (TAB165) | max response (KB-3-1) -0.66% | max response (NIH3T3) -4.8% | Potency (MCC-13) | Potency (MCC-26) | Potency (MKL-1)

CN1CCCC(CC2c3ccccc3Sc3ccccc32)C1 (stereo not given)
inactive: max response (HaCat [1]) 2.06% | max response (KB-3-1) 7.2% | Potency (MCC-26)

O=C(CCN1CCC(c2ccccc2)C1)c1ccc2c(c1)OCCO2 (stereo not given)
active: Potency (MKL-1) 2.66 µM
inactive: Potency (PAD) | Potency (PC15) | Potency (PC26) | Potency (PC49) | Potency (SC27B) | Potency (TAB109) | Potency (TAB113) | Potency (TAB165) | Potency (W2) | outcome (HaCat [1]) | max response (KB-3-1) -5.38% | outcome (HACAT [2]) | Potency (MCC-26)

CCCSS/C(CCO)=C(\C)N(C=O)Cc1cnc(C)nc1N
active: Potency (MCC-26) 26.6 µM | Potency (MKL-1) 21.1 µM
inactive: max response (KB-3-1) 33.8%

CN(C(=O)CN(CCO)CC(=O)N(C)C(C)(C)Cc1ccccc1)C(C)(C)Cc1ccccc1
active: Potency (W2) 3.61 µM
inactive: Potency (P94_40) | Potency (PAD) | Potency (PC15) | Potency (PC26) | Potency (PC49) | Potency (SC27B) | Potency (TAB109) | Potency (TAB113) | max response (HaCat [1]) -0.203% | max response (KB-3-1) -13.8% | Potency (MCC-26)

CCC(NC(C)C)C(O)c1ccc(O)c(O)c1 (stereo not given)
inactive: max response (KB-3-1) -9.53%

CN1CCN(CCCN2c3ccccc3Sc3ccc(S(=O)(=O)N(C)C)cc32)CC1
inactive: outcome (HaCat [1]) | max response (KB-3-1) -2.22% | outcome (HACAT [2]) | Potency (MCC-13) | Potency (MCC-26)
active: Potency (P94_40) 3.16 µM | Potency (PAD) 3.98 µM | Potency (TAB165) 3.98 µM | Potency (W2) 2.03 µM

CCCC1O[C@@H]2C[C@H]3[C@@H]4CCC5=CC(=O)C=C[C@]5(C)[C@H]4[C@@H](O)C[C@]3(C)[C@]2(C(=O)CO)O1 (stereo not given in full)
inactive: max response (KB-3-1) 0.499%

CCCCCCCCCCCCCCNCCO
inactive: Potency (PC26) | Potency (PC49) | Potency (SC27B) | Potency (TAB109) | Potency (TAB113) | Potency (TAB165) | max response (KB-3-1) 5.95% | Potency (MCC-13) | Potency (MCC-26)
active: Potency (W2) 9.53 µM

NC(=O)C(=O)N/N=C/c1ccc([N+](=O)[O-])o1
inactive: Potency (P94_40) | Potency (PAD) | Potency (PC15) | Potency (PC49) | Potency (SC27B) | Potency (TAB109) | Potency (TAB113) | Potency (TAB165) | outcome (HaCat [1]) | max response (KB-3-1) 30.2% | outcome (HACAT [2]) | Potency (MCC-13) | Potency (MCC-26)
active: Potency (MKL-1) 26.6 µM

Cc1c(C)n(Cc2ccccc2)c2ccc(C(=O)OCCN(C)C)cc12
inactive: Potency (P94_40) | Potency (PAD) | Potency (PC15) | Potency (PC26) | Potency (PC49) | Potency (SC27B) | Potency (TAB109) | Potency (TAB113) | Potency (TAB165) | outcome (HaCat [1]) | max response (KB-3-1) 1.73% | outcome (HACAT [2]) | Potency (MCC-13) | Potency (MCC-26) | Potency (MKL-1)

COc1cc(N)c(Cl)cc1C(=O)NC1CCN(CCCOc2ccc(F)cc2)CC1OC (stereo not given)
inactive: max response (HaCat [1]) -1.88% | max response (KB-3-1) 6.35% | Potency (MCC-13) | Potency (MCC-26) | Potency (MKL-1)

O=C(Nc1ccc(Cl)c(Cl)c1)C1CC1
inactive: Potency (P94_40) | Potency (PAD) | Potency (PC15) | Potency (PC26) | Potency (PC49) | Potency (SC27B) | Potency (TAB109) | Potency (TAB113) | Potency (TAB165) | Potency (W2) | max response (KB-3-1) -14.1% | max response (NIH3T3) -1.64% | Potency (MCC-13) | Potency (MCC-26) | Potency (MKL-1)

C[C@@H](CN(C)C)CN1c2ccccc2Sc2ccccc21
inactive: Potency (PAD) | Potency (PC15) | Potency (PC49) | Potency (SC27B) | Potency (TAB109) | Potency (TAB113) | Potency (TAB165) | max response (HaCat [1]) -0.198% | max response (KB-3-1) -9.85% | max response (NIH3T3) -1.51% | Potency (MCC-13) | Potency (MCC-26)

O=C(N/N=C/c1ccccc1O)c1ccncc1
active: Potency (P94_40) 10 µM | Potency (TAB109) 12.6 µM | Potency (TAB165) 5.62 µM | Potency (W2) 6.01 µM | Potency (NIH3T3) 16.8 µM | Potency (MCC-26) 9.44 µM | Potency (MKL-1) 1.06 µM
inactive: Potency (PC15) | Potency (PC49) | max response (HaCat [1]) -6.14% | max response (KB-3-1) 8.17%

Cc1cc(N)c2cc(NC(=O)Nc3ccc4nc(C)cc(N)c4c3)ccc2n1
active: Potency (P94_40) 12.6 µM | Potency (PAD) 12.6 µM | Potency (SC27B) 12.6 µM | Potency (TAB109) 12.6 µM | Potency (TAB113) 10 µM | Potency (TAB165) 5.62 µM | Potency (W2) 0.849 µM
inactive: max response (HaCat [1]) -0.42% | max response (KB-3-1) -4.37% | max response (NIH3T3) -1.27% | Potency (MCC-13) | Potency (MCC-26)

Clc1ccc2c(c1)CCc1cccnc1C2=C1CCNCC1
inactive: Potency (SC27B) | max response (HaCat [1]) -1.5% | max response (KB-3-1) -7.06% | Potency (MCC-13) | Potency (MCC-26)
active: Potency (PC26) 13.5 µM | Potency (W2) 3.38 µM

CC[C@H](C)C(=O)O[C@H]1CCC=C2C=C[C@H](C)[C@H](CC[C@@H]3C[C@@H](O)CC(=O)O3)[C@H]21
inactive: max response (KB-3-1) 3.96%

CC(=O)O[C@H]1C[C@@H]2CC[C@@H]3[C@H](CC[C@@]4(C)[C@H]3C[C@H]([N+]3(C)CCCCC3)[C@@H]4OC(C)=O)[C@@]2(C)C[C@@H]1[N+]1(C)CCCCC1
inactive: max response (KB-3-1) 1.63%

C[C@]12C=CC(=O)C=C1CC[C@@H]1[C@@H]2[C@@H](O)C[C@@]2(C)[C@H]1CC[C@]2(O)C(=O)CO
inactive: outcome (NIH3T3)

CCN(CC)C(=O)N1CCN(C)CC1
inactive: Potency (P94_40) | Potency (PAD) | Potency (PC15) | Potency (PC26) | Potency (PC49) | Potency (SC27B) | Potency (TAB109) | Potency (TAB113) | Potency (TAB165) | Potency (W2) | Potency (MCC-13) | Potency (MKL-1)
